High-throughput results from PubChem.
A selection: hits, their analogues and other compounds. The true share with any hit is near 1.2%.
RGS16-Gao HTS = regulators of human RGS16-Galphao interaction. O15492+P09471. bead-based flow cytometry RGS16-Galphao binding, fluorescence; actives lie on both sides. binding response (% of control), % at 10 µM. 0.38% of 220,000 active;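 note: Galphao activated by GDP with aluminum fluoride before binding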
Avidin bead fluor = compound fluoresces at 488/530 nm on avidin beads. compound fluorescence 488/530 nm, flow cytometry; hits give high values. fluorescence (KMESF) at 10 µM. 0.38% of 220,000 active. AID 1775; in the data active = fluorescence above about 47
RGS7-Gao reg = modulates binding of RGS7 to human Galphao; AID 1439; P09471; binding response (% of control), % at 10 µM; Multiplexed bead flow cytometry; actives lie on both sides; 0.35% of 220,000 active; in the data active = binding response below about 49% or above about 150%; inconclusive = no clear call, values can overlap the other calls; inactive = in between;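 note: fluorescent Galphao held in activated GDP-AlF4 state binding bead-coupled RGS7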
Target sequence (P09471 whole entry, looked up): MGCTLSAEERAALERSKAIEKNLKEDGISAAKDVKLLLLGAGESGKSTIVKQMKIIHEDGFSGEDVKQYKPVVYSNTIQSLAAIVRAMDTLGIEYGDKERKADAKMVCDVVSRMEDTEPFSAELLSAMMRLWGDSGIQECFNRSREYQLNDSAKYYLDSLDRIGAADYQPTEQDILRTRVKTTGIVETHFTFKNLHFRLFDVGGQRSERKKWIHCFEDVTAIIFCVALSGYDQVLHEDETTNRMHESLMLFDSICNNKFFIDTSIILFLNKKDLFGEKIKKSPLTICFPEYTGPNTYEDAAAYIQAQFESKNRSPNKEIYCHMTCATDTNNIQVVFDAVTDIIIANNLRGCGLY
GSH fluor = GSH bead compound fluorescence profile; GSH beads flow cytometry, compound fluorescence 488/530 nm; hits give high values; fluorescence (KMESF) at 10 µM; 0.25% of 190,000 active; AID 1776; in the data active = fluorescence above about 89;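 note: glutathione beads carrying GST-tagged Bcl family fusion proteins plus one bare bead set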
RGS8-Gao reg = regulators of human RGS8-Galphao interaction; P09471; multiplexed bead flow cytometry, RGS8-Galphao binding; actives lie on both sides; response (percent of control binding), % at 10 µM; 0.34% of 220,000 active; in the data active = response below about 60% or above about 140%; inactive = in between;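 note: Galphao activated as the GDP aluminium fluoride complex binding bead-coupled RGS8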
RGS4-Gao reg = human RGS4-Galphao interaction regulation. binding response (% of control), % at 10 µM. 0.33% of 220,000 active. P09471. Multiplexed bead flow cytometry, RGS4-Galphao binding; actives lie on both sides; in the data active = binding response below about 49% or above about 150%; inactive = in between;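 note: fluorescent Galphao activated with aluminum fluoride binding bead-coupled RGS4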
RGS-Gao = modulates binding between human RGS4 and Galphao | shares compounds with RGS16-Gao HTS | multiplexed bead flow cytometry, RGS–Galpha-o binding | RGS4–Galpha-o binding response, % at 10 µM | 99% of 1,600 active | AID 1504;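 note: fluorescently labeled Galpha-o bound to GDP with aluminium fluoride binding biotinylated RGS beads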
Avidin counter = counter-screen: compounds disrupting biotin binding to avidin beads; shares compounds with RGS16-Gao HTS; streptavidin beads, fluorescein-biotin binding, flow cytometry; inhibition, % at 10 µM; 1,700 tested, under 10 active;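 active = inhibition above 50%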;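 note: median green fluorescence of gated singlet beads compared with DMSO control wells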
RGS8-Gao single = confirmation of regulators of human RGS8-Galphao interaction | shares compounds with RGS16-Gao HTS | binding response (% of control), % at 10 µM | bead-based flow cytometry RGS8-Galphao binding, fluorescence; actives lie on both sides | 3% of 1,700 active; in the data active = binding response below about 72% or above about 130%; inactive = in between;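 note: Galphao activated as GDP AlF4 complex before binding bead RGS8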
RGS7-Gao single = confirmation of regulators of human RGS7-Galphao interaction; bead-based flow cytometry RGS7-Galphao binding; actives lie on both sides; shares compounds with RGS16-Gao HTS; 7.8% of 1,700 active; response (percent of control binding), % at 10 µM; in the data active = response below about 75% or above about 130%; inactive = in between;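 note: fluorescent Galphao activated with GDP and aluminum fluoride binding bead-coupled RGS7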
RGS16-Gao single = confirmation of regulators of human RGS16-Galphao interaction; shares compounds with RGS16-Gao HTS; bead-based flow cytometry, RGS16-Galphao binding; actives lie on both sides; response (% of control binding), % at 10 µM; 4% of 1,700 active; in the data active = response below about 74% or above about 130%; inactive = in between;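 note: Galphao activated as the GDP aluminium fluoride complex binding bead-coupled RGS16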
RGS4-Gao single = RGS4-Galphao interaction regulation, single point confirmation. binding response (% of control), % at 10 µM. 4% of 1,700 active. RGS4-Galphao binding, multiplexed bead flow cytometry; actives lie on both sides. shares compounds with RGS16-Gao HTS; in the data active = binding response below about 74% or above about 130%; inactive = in between
RGS19-Gao single = confirmation of regulators of human RGS19-Galphao interaction; bead-based flow cytometry RGS19-Galphao binding; actives lie on both sides; AID 1841; shares compounds with RGS16-Gao HTS; 5% of 1,700 active; response (percent of control binding), % at 10 µM; in the data active = response below about 50% or above about 160%; inactive = in between
Large screens that a line does not name were inactive (follow-up assays come after a bar, where shown); [ ] = remark or other dose. Unless noted, the rule behind the calls is not given here.

COC(=O)c1ccc(Oc2ccc3nnc(C)n3n2)cc1	RGS8-Gao reg 141.8[activator] | RGS-Gao 122.3 | Avidin counter inactive | RGS8-Gao single inactive | RGS7-Gao single inactive | RGS16-Gao single inactive | RGS4-Gao single inactive | RGS19-Gao single inactive
CCN(CC)C(=O)[C@]1(c2ccccc2)C[C@@H]1CN	none
S=c1[nH]nc(-c2ccccc2)n1/N=C/C=C/c1ccco1	RGS16-Gao HTS -0.4 | RGS-Gao 89.8 | Avidin counter inactive | RGS8-Gao single inactive | RGS7-Gao single inactive | RGS16-Gao single inactive | RGS4-Gao single inactive | RGS19-Gao single inactive
COc1ccccc1N1CCN(C(=O)NC23CC4CC(CC(C4)C2)C3)CC1	RGS7-Gao reg inconclusive
CN1C(=O)N(CN2CCCCC2)C2C1N(C)C(=O)N2CN1CCCCC1 (configuration not stated)	RGS8-Gao reg 154[activator] | RGS-Gao 127
CN=C1c2cc3c(Br)c(OC)ccc3n2CCN1C	RGS4-Gao reg 152[activator] | Avidin counter inactive | RGS8-Gao single inactive | RGS7-Gao single inactive | RGS16-Gao single inactive | RGS4-Gao single inactive | RGS19-Gao single inactive
Nc1nc(SCC(=O)Nc2ccccc2)[nH]c(=O)c1-c1ccccc1	none (no result: RGS16-Gao HTS, Avidin bead fluor, RGS7-Gao reg, RGS8-Gao reg, RGS4-Gao reg) | Avidin counter inactive | RGS8-Gao single inactive | RGS7-Gao single inactive | RGS16-Gao single inactive | RGS4-Gao single inactive | RGS19-Gao single inactive
CCN(CC)C(=O)C12CC3CC(CC(Br)(C3)C1)C2	none
O=C(NCCc1c[nH]c2ccccc12)/C(=C\c1cccnc1)NC(=O)c1ccccc1F	RGS7-Gao reg inconclusive (no result: GSH fluor)
O=C1C(=O)c2ccc(-c3ccccc3)cc2-c2ccccc21	RGS16-Gao HTS 259[activator] | RGS-Gao 116 | Avidin counter inactive | RGS8-Gao single inactive | RGS7-Gao single inactive | RGS16-Gao single inactive | RGS4-Gao single inactive | RGS19-Gao single inactive
N#Cc1cc(-c2ccccc2)cnc1Sc1ccc(Cl)cc1	none
COc1ccc(-c2nnn(Cc3nn[nH]n3)n2)cc1OC	GSH fluor 280
CCc1ccc(N2CC(C(=O)N/N=C/c3cc([N+](=O)[O-])ccc3O)CC2=O)cc1 (configuration not stated)	none
Cc1ccc(Nc2nc(N)nc(CN3CCN(Cc4ccc5c(c4)OCO5)CC3)n2)cc1Cl	RGS7-Gao reg 45, RGS4-Gao reg -9.2 | Avidin counter inactive | RGS8-Gao single inactive | RGS7-Gao single inactive | RGS16-Gao single inactive | RGS4-Gao single inactive | RGS19-Gao single inactive
O=C(Nc1ccc(Cl)cc1Cl)C1=Cc2ccccc2OC1	none
O=S(=O)(NCC(Nc1ccc(Cl)cc1)c1ccccc1)c1ccccc1 (configuration not stated)	none
O=C(Nc1ccccc1)N1CCCC1	none (no result: RGS16-Gao HTS, Avidin bead fluor, RGS7-Gao reg, RGS8-Gao reg, RGS4-Gao reg) | Avidin counter inactive | RGS8-Gao single inactive | RGS7-Gao single inactive | RGS16-Gao single inactive | RGS4-Gao single inactive | RGS19-Gao single inactive
CCOc1ccc(C(=O)Nc2nnn(CC)n2)cc1	none
CS(=O)(=O)NCc1nnc(SCc2ccc(C(F)(F)F)cc2)o1	RGS7-Gao reg inconclusive (no result: GSH fluor)
